# According to the supplement of paper PMC6555819:
# Assays:
# Assay in all cases: PBM binding z-score (relative to random genomic background probes); higher = stronger binding; sequences stand for … in GC…GCGATTGACAGCGTAGAATGAAGG
# [1] = tested on: FXR:RXRa (NR concentration 270 nM, RXRa partner concentration 90 nM)
# Procedure, shortened: (§1)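 Custom Agilent 4×180K protein-binding microarrays carried double-stranded probes, each with a 34-nt variable region. These regions held direct-repeat seeds, single-nucleotide variants, half-site ablations and random human genomic background sequences. Ligand-free nuclear receptor dimers were incubated on the arrays for 1 h, antibodies against each partner (one per run) detected binding, and scanned fluorescence was regression-normalized. Binding z-scores take the random background probes as reference.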
# [2] = tested on: LXRa:RXRa (NR concentration 270 nM, RXRa partner concentration 90 nM)
# Procedure, shortened: as §1
# [3] = tested on: LXRa homodimer (NR concentration 270 nM)
# Procedure, shortened: as §1
# [4] = tested on: LXRb:RXRa (NR concentration 270 nM, RXRa partner concentration 90 nM)
# Procedure, shortened: as §1
# [5] = tested on: LXRb homodimer (NR concentration 270 nM)
# Procedure, shortened: as §1
# [6] = tested on: PPARa:RXRa (NR concentration 270 nM, RXRa partner concentration 90 nM)
# Procedure, shortened: as §1
# [7] = tested on: PPARg:RXRa (NR concentration 180 nM, RXRa partner concentration 90 nM)
# Procedure, shortened: as §1
# [8] = tested on: PPARg:RXRa 270nM:90nM, anti-RXR (NR concentration 270 nM, RXRa partner concentration 90 nM)
# Procedure, shortened: as §1
# [9] = tested on: PPARg:RXRa 30nM:10nM, anti-RXR (NR concentration 30 nM, RXRa partner concentration 10 nM)
# Procedure, shortened: as §1
# [10] = tested on: PPARg:RXRa 90nM:30nM, anti-RXR (NR concentration 90 nM, RXRa partner concentration 30 nM)
# Procedure, shortened: as §1
# [11] = tested on: PPARg:RXRa DBDmut IVT, anti-RXR (DBD mutation: RXRa K156A/R161A, NR concentration 270 nM, RXRa partner concentration 90 nM)
# Procedure, shortened: as §1
# [12] = tested on: PPARg:RXRa IVT, anti-PPARg (NR concentration 270 nM, RXRa partner concentration 90 nM)
# Procedure, shortened: as §1
# [13] = tested on: PPARg DBDmut:RXRa IVT, anti-PPARg (DBD mutation: PPARg1 K132A/R137A, NR concentration 270 nM, RXRa partner concentration 90 nM)
# Procedure, shortened: as §1
# [14] = tested on: PPARg DBDmut IVT, anti-PPARg (DBD mutation: PPARg1 K132A/R137A, NR concentration 270 nM)
# Procedure, shortened: as §1
# [15] = tested on: PPARg homodimer (NR concentration 180 nM)
# Procedure, shortened: as §1
# [16] = tested on: PXR:RXRa (NR concentration 270 nM, RXRa partner concentration 90 nM)
# Procedure, shortened: as §1
# [17] = tested on: PXR homodimer (NR concentration 270 nM)
# Procedure, shortened: as §1
# [18] = tested on: RARa:RXR (NR concentration 270 nM, RXRa partner concentration 90 nM)
# Procedure, shortened: as §1
# [19] = tested on: RARa homodimer (NR concentration 270 nM)
# Procedure, shortened: as §1
# [20] = tested on: RARb:RXRa (NR concentration 270 nM, RXRa partner concentration 90 nM)
# Procedure, shortened: as §1
Sequence,PBM binding z-score [1],PBM binding z-score [2],PBM binding z-score [3],PBM binding z-score [4],PBM binding z-score [5],PBM binding z-score [6],PBM binding z-score [7],PBM binding z-score [8],PBM binding z-score [9],PBM binding z-score [10],PBM binding z-score [11],PBM binding z-score [12],PBM binding z-score [13],PBM binding z-score [14],PBM binding z-score [15],PBM binding z-score [16],PBM binding z-score [17],PBM binding z-score [18],PBM binding z-score [19],PBM binding z-score [20]
GCTTGTAGATCAAGGTTTAGAAAGACTAAGCTAA,-0.378,-0.689,-0.302,-0.532,-0.671,0.113,1.13,2.05,0.713,2.05,1.06,0.361,-0.41,0.0012,-0.0341,-0.479,-0.437,-0.166,0.111,-0.486
CGAACTAGGTCAGAACAGGACAGTGAAGGATGAT,1.69,0.689,-0.0376,0.189,-0.174,2.78,4.94,4.45,1.53,3.44,7.21,6.92,1.26,0.744,0.92,0.787,-0.0517,0.927,0.693,2.77
CCTAGCAGGCCAGGGTAACTCAAGCATTTCGCTT,-0.463,-0.678,-0.559,-0.682,-1.09,0.0169,-0.112,-0.182,-1.01,-0.605,0.216,-0.0636,-1.68,-1.83,-0.387,-0.679,-0.762,-0.455,-0.937,-0.102
TCTCGGAGGACACGAAGGCCAGAGCTTTCCAGAG,0.413,-0.099,-0.863,-0.477,-0.953,0.156,-0.048,0.609,1.81,1.36,1.5,0.0169,-0.633,-1.61,-0.704,-0.278,-0.919,-0.235,-1.31,1.82
TCTCGGAGGACATGAAAGGTCAGAGCTCGACATC,2.65,3.67,2.92,3.09,-0.221,3.34,1,2.68,2.8,2.61,2.04,1.1,-0.0886,-0.561,2.54,3.59,0.0503,3.72,0.458,3.99
AGCTCTAGGTAAGACTCAGTTCAGTGAAGAACGC,-0.104,0.132,0.197,-0.188,-0.399,-0.0359,-0.139,0.0762,0.0391,-0.261,2.37,0.56,-0.869,0.622,-0.0493,0.744,0.904,-0.0214,-0.00994,-0.0595
TCTTGTATATCAAGCAGGTTAAGAAAGCCTGAGT,0.234,0.335,0.0276,0.678,0.189,0.992,-0.217,1.47,2.86,1.86,1.41,0.503,0.561,1.48,0.514,0.624,0.331,0.805,0.189,0.615
CGAACTAGGTCAAGGACAGTGAGTCTCCGCACGC,3.12,1.84,-0.202,0.891,-0.739,4.6,7.31,6.21,3.52,5.83,8.24,8.49,4.66,1.15,1.2,0.826,-0.0553,1.87,-0.462,3.83
TAGCCTAGGTCATTCAGGGGCCAGTATCGAAAGC,4.39,3.78,0.945,3.2,1.1,3.76,1.95,2.11,0.0848,0.958,1.77,2.83,0.988,-0.403,1.28,2.47,0.344,3.36,-0.599,3.67
CGTCCAAGGTCAGAGAGCTCAGTGAATGCCGAGT,4.73,2.83,-0.139,1.84,-0.554,3.92,1.95,2.52,0.0748,1.43,2.67,1.84,-0.717,-0.346,1.67,2.14,0.855,2.37,0.367,4.6
GCGACTGGGGCAAAGCAGGTTCCCATAAGGTTGG,-0.34,-0.649,-0.593,-0.596,-1.21,0.522,0.609,0.847,-0.583,0.203,3.87,2.9,-1.3,-1.28,-0.328,-0.524,-0.517,-0.168,-1.06,0.44
